Test results reported in PubChem BioAssay (Tox21).
Records with an inconclusive call do not appear. Calls of active or inactive are those of the source. Unless noted, calls come from the whole dose curve.

Experiments:
[1] = Nuclear factor erythroid 2-related factor 2/antioxidant responsive element (Nrf2/ARE) small molecule agonists: qHTS cell viability counter screen in human keratinocytes (AID 1919968; active = well fitted curve in the direction sought with a large enough effect in the repeat runs; an effect the other way counts as inactive or inconclusive; note: nearly all actives have a fitted effect of over 55% in size)
How it was run: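 Fluorescence read-out from CellTiter-Fluor after 1 h at 37 C. Wells held HaCaT-derived ARE-luciferase reporter cells (1,500/well) treated 23 h with DMSO-dissolved compounds. Run in the same wells as the luciferase agonist read.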

[2] = molecular target: Gonadotropin-releasing hormone receptor (Homo sapiens) (UniProt P30968); test: Human gonadotropin-releasing hormone receptor (GnRHR) small molecule agonists, calcium flux assay in GnRHR-HEK293 cells (AID 1920063); note: nearly all actives have a fitted effect of over 35% in size
Sequence of Gonadotropin-releasing hormone receptor (Homo sapiens) (P30968 whole entry, looked up): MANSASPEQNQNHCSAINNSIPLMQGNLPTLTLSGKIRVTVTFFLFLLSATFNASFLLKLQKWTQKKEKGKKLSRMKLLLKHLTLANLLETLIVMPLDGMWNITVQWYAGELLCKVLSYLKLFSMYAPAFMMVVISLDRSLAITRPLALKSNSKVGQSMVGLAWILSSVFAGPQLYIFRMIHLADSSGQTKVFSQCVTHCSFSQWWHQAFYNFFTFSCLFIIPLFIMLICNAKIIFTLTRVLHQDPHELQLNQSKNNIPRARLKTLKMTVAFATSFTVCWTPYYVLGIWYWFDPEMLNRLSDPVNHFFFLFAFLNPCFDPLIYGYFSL
How it was run: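 Calcium-dye fluorescence, Ex/Em=480/540, recorded every 1 sec over 3 min after compound addition to GnRHR-HEK293 cells. Cells had been seeded 18 hours earlier and dye-loaded for 1 hour at 37 C. Fifteen concentrations, triplicates.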

[3] = molecular target: KiSS-1 receptor (Homo sapiens) (UniProt Q969F8); test: Human kisspeptin (KISS1R) small molecule agonists, calcium flux assay in KISS1R-HEK293 cells (AID 1920064; active = well fitted curve in the direction sought with a large enough effect in the repeat runs; an effect the other way counts as inactive or inconclusive)
Sequence of KiSS-1 receptor (Homo sapiens) (Q969F8 whole entry, looked up): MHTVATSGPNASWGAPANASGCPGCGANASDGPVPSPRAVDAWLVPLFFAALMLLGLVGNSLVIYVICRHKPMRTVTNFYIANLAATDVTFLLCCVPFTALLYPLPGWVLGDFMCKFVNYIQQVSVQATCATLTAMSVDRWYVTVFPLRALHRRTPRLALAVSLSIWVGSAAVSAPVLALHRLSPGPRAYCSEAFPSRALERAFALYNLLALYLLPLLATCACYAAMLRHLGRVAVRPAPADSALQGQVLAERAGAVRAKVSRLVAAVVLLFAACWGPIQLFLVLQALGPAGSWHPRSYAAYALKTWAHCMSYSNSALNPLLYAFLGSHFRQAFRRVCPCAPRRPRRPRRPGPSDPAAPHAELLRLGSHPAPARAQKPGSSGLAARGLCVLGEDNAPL
How it was run: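 Calcium flux read-out: kinetic fluorescence at Ex/Em=480/540, 1 s intervals over 3 min, after pin-tool compound addition to dye-loaded KISS1R-HEK293 cells. Fifteen concentrations, triplicates.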

[4] = G protein-coupled receptor (GPCR) small molecule agonists, calcium flux assay: HEK293 wild type cell line counter screen (AID 1920065)
How it was run: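 Agonist mode; 18 h seeding at 37 C, 1 h dye load at 37 C; compounds pinned from DMSO, ATP as positive control; kinetic fluorescence 480/540 nm, 3 min, 1 s reads; 15 concentrations, triplicate.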

[5] = p53 small molecule agonists, cell-based qHTS assay with human liver microsomes (AID 1963577);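 note: p53 response element beta-lactamase reporter cells with liver microsomes plus NADPH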
How it was run: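 16 h, 37 C exposure of p53RE-bla cells to compounds with human liver microsomes and NADPH (0.5 mg/mL final each); detection via LiveBLAzer mixture, 2 h dark at room temperature.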

[6] = p53 small molecule agonists, cell-based qHTS assay with rat liver microsomes (AID 1963578)
How it was run: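 With rat liver microsomes and NADPH present (0.5 mg/mL final each), p53RE-bla cells are treated with compound for 16 h at 37 C. LiveBLAzer detection mixture is then applied for 2 h at room temperature in the dark.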

[7] = p53 small molecule agonists, cell-based qHTS assay with human liver microsomes: qHTS cell viability counter screen (AID 1963579); note: nearly all actives have a fitted effect of over 45% in size
How it was run: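 In this multiplexed counter screen, the reporter plates were subsequently treated with CellTiter-Glo so that cell viability, reflected by luminescence, could be recorded for p53RE-bla cells dosed 16 h with compounds under microsomal activation (HLM and NADPH).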

[8] = p53 small molecule agonists, cell-based qHTS assay with rat liver microsomes: qHTS cell viability counter screen (AID 1963580); note: nearly all actives have a fitted effect of over 45% in size
How it was run: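 Cytotoxicity counter screen: intracellular ATP read by CellTiter-Glo luminescence in the p53 reporter wells. HCT-116 p53RE-bla cells were treated for 16 h at 37 C alongside rat liver microsomes and NADPH, each 0.5 mg/mL final.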

[9] = p53 small molecule agonists, cell-based qHTS assay: qHTS cell viability counter screen (AID 1963581); note: nearly all actives have a fitted effect of over 45% in size
How it was run: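 Cytotoxicity read-out: ATP-based luminescence (CellTiter-Glo, 30 min RT) measured in the same wells as the p53 reporter assay, HCT-116 p53RE-bla cells, 16 h compound exposure at 37 C.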

[10] = p53 small molecule agonists, cell-based qHTS assay (AID 1963582; active = well fitted activation curve with a large enough effect in the signal ratio in the repeat runs, not every such curve was filed as active; the % refers to the signal ratio)
How it was run: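 Fluorescence intensity read-out of a beta-lactamase reporter under a p53 response element. Cells were exposed to DMSO-dissolved compounds for 16 h at 37 C, then developed with FRET substrate for 2 h at RT.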

[11] = molecular target: 5-hydroxytryptamine receptor 2A (Homo sapiens) (UniProt P28223); test: 5-hydroxytryptamine receptor 2A (HTR2A) small molecule antagonists, cell-based qHTS assay (AID 1963586); note: nearly all actives have a fitted effect of over 45% in size; note: potency is the fitted concentration of half-maximal effect
Sequence of 5-hydroxytryptamine receptor 2A (Homo sapiens) (P28223 whole entry, looked up): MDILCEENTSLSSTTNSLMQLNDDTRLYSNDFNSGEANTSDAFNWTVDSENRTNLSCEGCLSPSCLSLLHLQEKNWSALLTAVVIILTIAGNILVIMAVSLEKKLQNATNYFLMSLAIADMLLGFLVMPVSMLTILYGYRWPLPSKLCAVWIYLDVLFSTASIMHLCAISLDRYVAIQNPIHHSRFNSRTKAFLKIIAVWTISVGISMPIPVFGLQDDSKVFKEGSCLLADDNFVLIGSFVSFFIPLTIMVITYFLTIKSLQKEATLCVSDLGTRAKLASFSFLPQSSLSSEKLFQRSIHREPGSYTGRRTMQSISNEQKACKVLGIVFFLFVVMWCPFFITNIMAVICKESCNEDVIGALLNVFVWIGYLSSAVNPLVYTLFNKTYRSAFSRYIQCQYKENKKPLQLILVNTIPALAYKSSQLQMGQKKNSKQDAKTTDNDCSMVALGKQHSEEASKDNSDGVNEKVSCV
How it was run: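 CHO cells stably expressing human HTR2A were plated for 18 h at 37 C, then loaded with calcium dye for 1 h. Compounds were preincubated 5 min at room temperature before DOI (4 nM solution) was added. Kinetic fluorescence was read for 3 min.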

[12] = molecular target: 5-hydroxytryptamine receptor 2A (Homo sapiens) (UniProt P28223); test: 5-hydroxytryptamine receptor 2A (HTR2A) small molecule agonists, cell-based qHTS assay (AID 1963587); note: nearly all actives have a fitted effect of over 30% in size
How it was run: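 Kinetic calcium-flux fluorescence (2 min, 1 sec intervals) after compound addition in agonist mode. HTR2A-CHO cells were cultured 18 h, then dye-loaded 1 h at 37 C.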

[13] = molecular target: Muscarinic acetylcholine receptor M1 (Homo sapiens) (UniProt P11229); test: Cholinergic receptor muscarinic 1 (CHRM1) small molecule antagonists, cell-based qHTS assay (AID 1963588); note: nearly all actives have a fitted effect of over 40% in size
Sequence of Muscarinic acetylcholine receptor M1 (Homo sapiens) (P11229 whole entry, looked up): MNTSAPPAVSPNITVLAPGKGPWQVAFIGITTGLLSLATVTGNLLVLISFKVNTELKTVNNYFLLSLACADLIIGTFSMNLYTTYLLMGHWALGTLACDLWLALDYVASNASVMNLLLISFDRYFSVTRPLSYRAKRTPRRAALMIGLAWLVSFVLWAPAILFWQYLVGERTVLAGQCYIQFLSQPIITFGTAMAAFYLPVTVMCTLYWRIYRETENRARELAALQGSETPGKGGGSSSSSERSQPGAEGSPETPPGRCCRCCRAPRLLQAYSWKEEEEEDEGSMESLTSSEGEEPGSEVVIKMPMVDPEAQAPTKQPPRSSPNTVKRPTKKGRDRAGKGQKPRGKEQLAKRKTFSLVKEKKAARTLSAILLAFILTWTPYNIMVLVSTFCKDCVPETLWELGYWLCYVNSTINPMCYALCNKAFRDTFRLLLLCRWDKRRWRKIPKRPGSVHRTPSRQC
How it was run: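 Compounds were tested at 15 concentrations in three independent runs. Dye-loaded CHRM1-CHO cells were exposed 5 min at room temperature before stimulation by acetylcholine added at 50nM. Intracellular calcium was read kinetically on FDSS for 3 min.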

[14] = cAMP Responsive Elements (CRE) small molecule agonists, cell-based qHTS assay (AID 1963590)
How it was run: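 Beta-lactamase reporter readout: LiveBLAzer B/G FRET substrate, 2 h at room temperature, added after 3 h compound treatment of CRE-bla HEK 293T cells at 37 C/5% CO2.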

[15] = cAMP Responsive Elements (CRE) small molecule antagonists, cell-based qHTS assay (AID 1963591; active = well fitted inhibition curve with a large enough effect in the signal ratio in the repeat runs, not every such curve was filed as active; the % refers to the signal ratio)
How it was run: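 HEK293T CRE-bla; 18 h preincubation; compound pin-transfer; NKH477 0.25 uM final, 3 h, 37 C; LiveBLAzer FRET substrate 2 h RT.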

[16] = molecular target: Beta-2 adrenergic receptor (Homo sapiens) (UniProt P07550); test: Adrenergic beta2 receptor (ADRB2) small molecule antagonists, cell-based qHTS assay (AID 1963592); note: series mostly up to about 92 µM; nearly all actives have a fitted effect of over 50% in size
Sequence of Beta-2 adrenergic receptor (Homo sapiens) (P07550 whole entry, looked up): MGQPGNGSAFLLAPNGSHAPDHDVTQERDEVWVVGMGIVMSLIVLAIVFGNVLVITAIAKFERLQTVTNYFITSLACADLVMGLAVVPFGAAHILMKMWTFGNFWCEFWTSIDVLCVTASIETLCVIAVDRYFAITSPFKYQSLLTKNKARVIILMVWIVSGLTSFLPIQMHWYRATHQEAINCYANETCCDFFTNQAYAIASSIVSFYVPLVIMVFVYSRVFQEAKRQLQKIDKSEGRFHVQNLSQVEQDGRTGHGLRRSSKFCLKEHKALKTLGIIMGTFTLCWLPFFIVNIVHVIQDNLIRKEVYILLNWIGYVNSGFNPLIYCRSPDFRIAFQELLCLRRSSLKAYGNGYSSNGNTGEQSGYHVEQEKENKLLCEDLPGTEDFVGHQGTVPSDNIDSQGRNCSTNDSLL
How it was run: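 Assay format: CHO-ADRB2 cells, 18-20hr seeding at 37C/5% CO2, then compound plus 1nM isoproterenol agonist mix for 0.5hr RT. Homogeneous time-resolved fluorescence cAMP detection after 1hr, expressed as 665/615 nm ratio.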

[17] = molecular target: D(2) dopamine receptor (Homo sapiens) (UniProt P14416); test: Dopamine D2 receptor (DRD2) small molecule agonists, cell-based qHTS assay (AID 1963594); note: nearly all actives have a fitted effect of over 35% in size
Sequence of D(2) dopamine receptor (Homo sapiens) (P14416 whole entry, looked up): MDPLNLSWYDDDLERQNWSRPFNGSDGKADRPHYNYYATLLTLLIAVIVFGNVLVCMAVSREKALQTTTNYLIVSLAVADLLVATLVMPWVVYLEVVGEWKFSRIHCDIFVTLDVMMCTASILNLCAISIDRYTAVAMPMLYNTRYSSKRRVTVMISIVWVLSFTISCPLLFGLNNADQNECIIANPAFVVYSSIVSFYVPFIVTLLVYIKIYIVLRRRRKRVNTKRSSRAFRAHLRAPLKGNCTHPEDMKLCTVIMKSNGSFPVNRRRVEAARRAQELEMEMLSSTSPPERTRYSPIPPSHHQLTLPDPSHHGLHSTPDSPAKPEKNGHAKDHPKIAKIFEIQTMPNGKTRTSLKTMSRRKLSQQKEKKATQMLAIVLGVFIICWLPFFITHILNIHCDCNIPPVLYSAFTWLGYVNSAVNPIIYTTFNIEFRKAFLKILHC
How it was run: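 cAMP accumulation in DRD2-HEK293 cells measured by HTRF after 1 h detection; compounds added 10 min before NKH477 (200nM […]) forskolin-analogue stimulation, 30 min at room temperature, with Ro20-1724 present at 0.1 mM final.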

[18] = molecular target: D(2) dopamine receptor (Homo sapiens) (UniProt P14416); test: Dopamine D2 receptor (DRD2) small molecule antagonists, cell-based qHTS assay (AID 1963595; active = well fitted inhibition curve with a large enough effect in the signal ratio in the repeat runs, with a control signal flat; the % refers to the signal ratio)
How it was run: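 Antagonism was scored as restored cAMP in HEK293-DRD2 cells. These cells were stimulated with 200 nM NKH477 and 12 nM quinpirole for 30 min at room temperature, in the presence of 0.1 mM Ro20-1724.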

[19] = molecular target: Muscarinic acetylcholine receptor M1 (Homo sapiens) (UniProt P11229); test: Cholinergic receptor muscarinic 1 (CHRM1) small molecule agonists, cell-based qHTS assay (AID 1963589); note: nearly all actives have a fitted effect of over 35% in size
How it was run: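 Calcium flux read-out: kinetic fluorescence at 1 sec intervals after pin-tool compound addition to dye-loaded CHRM1-CHO cells (human M1). Agonist mode; 15 concentrations tested in triplicate independent runs.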

[20] = molecular target: Beta-2 adrenergic receptor (Homo sapiens) (UniProt P07550); test: Adrenergic beta2 receptor (ADRB2) small molecule agonists, cell-based qHTS assay (AID 1963593);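 note: CHO cells stably overexpressing human ADRB2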
How it was run: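 CHO cells stably over-expressing ADRB2 were plated overnight at 37C, then dosed with compounds plus a stimulation mix containing 100uM IBMX and 25uM Ro-20-1724 for 0.5hr at room temperature. cAMP was measured by HTRF competition, 1hr.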

Measured: Potency

CCC(C)(C)C1CCC(O)CC1 (stereo unspecified)
not listed: [19] | [20]
inactive: all other assays above

CCN(Cc1cccc(S(=O)(=O)O)c1)c1ccc(C(=C2C=CC(=[N+](CC)Cc3cccc(S(=O)(=O)[O-])c3)C=C2)c2ccccc2)cc1
not listed: [15] | [16] | [20]
inactive: all other assays above

CC(=O)Nc1ccc(/C=N/NC(N)=S)cc1
not listed: [14] | [20]
inactive: all other assays above

CC(C)=CC(C)(C)C
not listed: [13] | [20]
inactive: all other assays above

CC(C)COC(=O)CC(C(=O)OCC(C)C)S(=O)(=O)O (stereo unspecified)
not listed: [11] | [15] | [16] | [20]
inactive: all other assays above

CC1(C)CCC[C@]2(C)[C@H]3CC(=O)O[C@]3(C)CC[C@@H]12
not listed: [12] | [13] | [14] | [15] | [18] | [20]
inactive: all other assays above

CC(C)C(O)(c1ccc(OC(F)(F)F)cc1)c1cncnc1 (stereo unspecified)
not listed: [15] | [20]
inactive: all other assays above

CCC(C)(CN(C)C)OC(=O)c1ccccc1 (stereo unspecified)
not listed: [11] | [19]
inactive: all other assays above

O=C(OCCOCCOCCOC(=O)c1ccccc1)c1ccccc1
not listed: [14] | [15] | [17] | [20]
inactive: all other assays above

CN(C)Cc1cc(C(C)(C)C)c(O)c(C(C)(C)C)c1
active: [11] 3.75 µM
not listed: [12] | [16] | [19] | [20]
inactive: all other assays above

CCCC(=O)OC
not listed: [12] | [18] | [20]
inactive: all other assays above

O=P(c1ccccc1)(c1ccccc1)c1ccccc1
not listed: [19] | [20]
inactive: all other assays above

Cc1cc(Cl)c(C)cc1Cl
not listed: [15] | [18] | [19]
inactive: all other assays above

O=C1Nc2ccc([N+](=O)[O-])cc2C1=O
not listed: [12] | [15] | [16] | [18] | [20]
inactive: all other assays above
